# Source: PubChem (National Center for Advancing Translational Sciences (NCATS))
# A selection: hits, their analogues and other compounds. The true share with any hit is near 19%.
# KB-V1 MDR tox – KB-V1 MDR subline cytotoxicity. KB-V1 MDR cells viability, CellTiter-Glo, 72 h. hit rate 3.4% among 400,000. Potency, µM (titrated, usually from 46.1 µM), actives largely listed as cytotoxic. AID 1347076; further: nearly all actives have a fitted effect of over 60% in size
#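 Cytotoxicity via CellTiter-Glo luminescence after 72 h compound exposure at 37 degrees C. Cells: drug-selected KB-V1 line, DMEM phenol-red free plus 10% FBS. Compounds tested at multiple concentrations; normalized data fitted to concentration-effect curves.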
# TDP1 cell CPT – DT40-hTDP1 cell growth loss with CPT | hit rate 12% among 420,000 | chicken DT40 Tdp1-/-;hTDP1 cells + 20 nM CPT, ATP luminescence, 48 h | Potency, µM (titrated, usually from 46.2 µM), hits mostly inhibitors; further: nearly all actives have a fitted effect of over 55% in size
#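 Cell growth measured by CellTiter-Glo luminescence after a minimum 48 h, 37 C compound exposure with 20 nM CPT in Tdp1-knockout DT40 cells stably expressing hTDP1, seeded 400/well; qHTS titration format.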
# DT40 TDP1 no CPT – qHTS for Inhibitors of human tyrosyl-DNA phosphodiesterase 1 (TDP1): qHTS in cells in absence of CPT. DT40 Tdp1-/- hTDP1 cells, no CPT, ATP luminescence, 48 h. Potency, µM (highest dose often 46.2 µM), hits mostly inhibitors. hit rate 15% among 420,000; further: nearly all actives have a fitted effect of over 55% in size
#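 No-CPT arm: Tdp1-/-;hTDP1 DT40 cells (400/well) plus compounds, incubated ≥48 hr at 37 °C. Readout CellTiter-Glo luminescence.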
# KB-3-1 tox – KB-3-1 parental cell cytotoxicity; Potency, µM (top dose mostly 46.1 µM), actives largely listed as cytotoxic; AID 1347075; KB-3-1 viability, CellTiter-Glo ATP luminescence, 72 h; hit rate 1.4% among 400,000; further: nearly all actives have a fitted effect of over 60% in size
#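 Using CellTiter-Glo luminescence, growth of non-resistant KB-3-1 adenocarcinoma cells is assessed 72 h after pin-tool compound addition at 37 °C. Normalized responses across the concentration series yield fitted curves.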
# HT1080 IDH1KD tx – HT-1080 IDH1 knockdown cell toxicity (counter line) | Potency, µM (titrated, usually from 46.1 µM), actives largely listed as cytotoxic | HT-1080 IDH1 knockdown viability, ATP luminescence, 48 h | hit rate 2% among 360,000 | AID 686971
#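 Cytotoxicity counter-line: IDH1KD HT-1080, 48 h, CellTiter-Glo. Curves classed by r2, magnitude and activity.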
# HT1080-NT tox – kills 2HG-producing HT-1080-NT fibrosarcoma cells; Potency, µM (highest dose often 46.1 µM), actives largely listed as cytotoxic; hit rate 1.6% among 360,000; HT-1080-NT fibrosarcoma viability, CellTiter-Glo ATP luminescence, 48 h; AID 686970;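 further: NT is the 2HG producing partner of a matched IDH1 knockdown line; nearly all actives have a fitted effect of over 55% in size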
#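 Read-out is CellTiter-Glo luminescence after 10 minutes at room temperature, following 48 hours' compound treatment of HT-1080-NT cells (750 cells/well, RPMI, 5% FBS, 37 degrees C).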
# Numbers stand for hits; - = inactive; ? = inconclusive; . = no result given; ! = not active in a repeat; [ ] = another dose, or the depositor's remark. The call rests on the fitted dose curve; in most records, active means well fitted curve in the direction sought with a large enough effect; inconclusive means small, poorly fitted or top-dose-only effect, or another doubt; inactive means no such curve, though single readings can be large; an effect the other way counts as inactive or inconclusive.
SMILES,KB-V1 MDR tox,TDP1 cell CPT,DT40 TDP1 no CPT,KB-3-1 tox,HT1080 IDH1KD tx,HT1080-NT tox
Cc1ccc(C(=O)CC(c2cccs2)S(=O)(=O)c2ccc(C)cc2)cc1 (stereo not drawn),-,?,15µM,-,?,-
COc1cc(O)c(CC=C(C)C)c(O)c1C(=O)CCc1ccc(O)cc1,-,21µM,21µM,-,?,-
CC1Nc2ncnc(N3CCc4ccccc4C3)c2N(Cc2ccccc2)C1=O (stereo not drawn),-,21µM,?,-,?,?
Cc1ccc(CNC(=O)Cc2ccc(-c3ccccc3)cc2)cc1,-,1µM,0.58µM,-,2.8µM,4µM
CNc1ncnc2c1ncn2[C@@H]1O[C@H](CO)[C@@H](O)[C@H]1O,-,?,-,-,-,-
CCOc1c2ccc(C(=O)NCc3ccco3)cc2nn1CCOC,-,-,-,-,-,-
COC(CNC(=O)c1cccc(-n2c(=S)[nH]c3cc(Cl)ccc3c2=O)c1)OC,-,-,-,-,-,-
CC(C)(C)NNC(=S)Nc1cccc(C(F)(F)F)c1,-,3.26µM,1.16µM,-,10.3µM,-
COc1ccc(C(CNC(=O)Cc2cc(OC)c(OC)c(OC)c2)N2CCCC2)cc1 (stereo not drawn),-,-,-,-,-,-
CCn1c(N2CCN(C(=S)NC)CC2)nc2ccccc21,-,-,-,-,-[9.24 µM],-
Cc1ccc2c(c1)CCCN2C(=O)c1cccs1,16µM,-,-,-,?,-
COc1ccc(CNC(=O)c2ccc3c(c2)N(Cc2ccccc2F)C(=O)c2ccccc2S3=O)cc1 (stereo not drawn),-,-,?,-,.,.
CS(=O)(=O)c1ccc(-c2cccc(NC(=O)c3ccco3)c2)nn1,-,?,18µM,-,-,-
COc1ccc(-c2c(=O)n(OCc3ccccn3)c3ccccc3[n+]2[O-])cc1OC,-,-,?,-,-,-
COc1ccc(N2CCN(C(=O)c3cn(C)c(=O)c4c3c3ccccc3n4C)CC2)cc1,-,?,15µM,-,?,-
CCN(CC(=O)Nc1ccc(NC(C)=O)cc1)C(=O)c1ccc(COc2ccc(C(C)(C)C)cc2)cc1,-,?,23.1µM,?,?,?
Cc1cc(C)cc(NC(=O)COC(=O)CCn2c(C)csc2=O)c1,-,-,-,-,-,-
Cc1noc(C)c1C(=O)N1CCC2(CCCN(C(=O)NC(C)C)C2)CC1,.,-,-,.,.,.
Cc1oc(-c2ccccc2)nc1Cn1cccc1C1=NC(c2ccccc2)CO1 (stereo not drawn),11.6µM,?,23.1µM,16.4µM,?,-
O=C(NCCc1ccccc1)[C@@H]1CC=C[C@@H]2CCN(Cc3ccccc3)C(=O)[C@@H]21,?,?,?,-,-,-
C(=N\Nc1nc2ccccc2s1)/c1ccco1,?,-,?,-,?,?
C[C@@H]1CN([C@@H](C)CO)C(=O)c2cccc(NC(=O)C3CCCCC3)c2O[C@@H]1CN(C)C(=O)NC1CCCCC1,-,?,?,-,-,-
O=C(c1ccccc1)c1ccc(Cn2cc(-c3ccccc3)nn2)cc1,0.65µM!,7.3µM,7.3µM,?,-,-
CCOc1ccc(CCNC(=O)c2cc3sc(Cl)cc3n2C)cc1OCC,-,?,?,?,-,-
N#Cc1nc(-c2ccc(OCc3ccccc3Cl)cc2)oc1N1CCCCCC1,-,?,11µM,-,.,.
SMILES,KB-V1 MDR tox,TDP1 cell CPT,DT40 TDP1 no CPT,KB-3-1 tox,HT1080 IDH1KD tx,HT1080-NT tox
COc1ccc(C(=O)N(C)C2CCN(C)CC2)cc1S(=O)(=O)Nc1cc(Cl)ccc1Cl,-,-,-,-,-,-
CCOc1ccc(NC(=O)C2CCCN(S(=O)(=O)c3cccc4nsnc34)C2)cc1 (stereo not drawn),?,23µM,16µM,-,-,-
COc1ccc(-c2cc(C(=O)Nc3ccc(C#N)cc3)no2)cc1,?,-,-,-,.,.
CCOc1ccc(CCNC(=O)c2cn(-c3cccc(OC)c3)c(=O)c3ccccc23)cc1,.,?,20.6µM,.,.,.
Cn1nc(C(=O)Nc2nc(-c3ccccn3)cs2)c2ccccc2c1=O,1.3µM,4.6µM,1.3µM,-,-,-
CC(C)(Oc1ccc(Cl)cc1)C(=O)NC1CCN(Cc2ccccc2)CC1,-,?,18µM,-,-,-
COc1ccc(OC)c(NC(=O)c2ccc3c(c2)c(C)c(C)n3Cc2ccc(F)cc2)c1,-,?,21µM,-,.,.
CC(CCc1ccccc1)NC(=O)COc1ccc(S(=O)(=O)N2CCOCC2)cc1[N+](=O)[O-] (stereo not drawn),21µM,?,?,-,-,-
Cc1ccc(CNC(=O)C2CCC(=O)N(CC3CCCCC3)C2)o1 (stereo not drawn),.,-,-,.,-,-
Cc1cccc(CN2CCC(C(N)=O)CC2)c1,-,-,-,-,-,-
COc1cccc(CCNC(=O)CCc2nnc(Cc3cc(OC)ccc3OC)o2)c1,-,-,-,-,-,-
COCCSc1nnc(NC(=O)Cc2ccccc2OC)s1,18µM,-,-,-,-,-
Cc1c(C(=O)Nc2ccccc2Cl)oc2ccc(S(=O)(=O)N3CCCCCC3)cc12,-,5.8µM,13µM,-,.,.
O=C(CSc1nc2ccccc2c(=O)n1-c1ccccc1Cl)NCC1CCCO1 (stereo not drawn),-,-,-,-,-,-
CSc1cccc(NC(=O)C2CCCN(C(=O)c3cnn(-c4ccc(F)cc4)c3-n3cccc3)C2)c1 (stereo not drawn),.,18µM,16µM,.,.,.
CC1CC(C)CN(C(=O)Cn2c(-c3nonc3N)nc3ccccc32)C1 (stereo not drawn),-,-,-,-,-,-
COC(=O)[C@H]1[C@H]2C[C@@H]3c4[nH]c5cc(OC)ccc5c4CCN3C[C@H]2C[C@@H](OC(=O)c2cc(OC)c(OC)c(OC)c2)[C@@H]1OC,-,16.4µM!,?,-,?,?
COC(=O)C1=C(C(=O)OC)[C@@H]2N(C)c3ccc(OC)cc3[C@@]23C[C@@H](C(=O)OC)N(C(=O)NC2CCCCC2)C3=N1,?,-,-,?,-,-
CCOC(=O)c1sc(NC(=O)CSc2nc3cccnc3n2C)nc1C,-,-,-,-,-,-
Cc1ccc(C)c(N2CCN(CCCNC(=O)Cn3cc4c(n3)CCCCC4)CC2)c1,21µM,4.6µM,6.5µM,?,-,?
CC(=O)C(C(C)=O)C(c1ccccc1)c1nc2ccccc2[nH]c1=O (stereo not drawn),-,-,-,-,-,-
